Assay results from the supplement of paper PMC6555819.

What follows are sequences tested on THRa homodimer (NR concentration 90 nM) (assay: PBM binding z-score (relative to random genomic background probes); higher = stronger binding; sequences stand for … in GC…GCGATTGACAGCGTAGAATGAAGG).
Procedure, shortened: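 Custom Agilent 4×180K protein-binding microarrays carried double-stranded probes, each with a 34-nt variable region. These regions held direct-repeat seeds, single-nucleotide variants, half-site ablations and random human genomic background sequences. Ligand-free nuclear receptor dimers were incubated on the arrays for 1 h, antibodies against each partner (one per run) detected binding, and scanned fluorescence was regression-normalized. Binding z-scores take the random background probes as reference.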

Sequence | PBM binding z-score
ACTCGGAGTACAAAGGTCAGAGCTACGCCAGTGA | -0.258
GCTCGCAGGACAAGGTCAGAGCTTTGTCCGTAGA | 1.09
ATCGAAAGGTCGAAGGTGAGTATCCCCACCCGAA | 0.377
GTACCAAGGTGAATAGGTCGTTGAGGAGTAGGCG | 0.714
CCTACTGGGCCAAAAAGGTCATTGGTGCCGATAA | 0.738
ACTATTAGTTGAGACGAGGGGAACCGATAGGTTG | -0.473
TCAGACAGGTGAAGGTAACTTAGGTACGCAGTCG | 0.691
GCCAGCAGGCCATTTGGGTCACTCAATGACGGGC | 0.516
GCTATTAGTTGAAAGGGCAACTGAATGATTCTCG | -0.217
TAGCCTAGGTCAAATCGGGCCAGTATACGCTATA | 0.89
CAAACTAGGTCATCGGAAGGTCAAAGTCCGCATG | 2.3
GGAACTAGGGCATTCGAGTTGATAGCATGGCGAT | -0.433
TCTTGAAGATCAACAGGAGGTTAAGAAAGATCGA | -0.383
ACAGACAGGTGAGTGAAGGTATCTCAGCTGGACG | -0.781
CAAACTAGGTCAAGCTCAAAGTCGGTTTGTGCCA | 1.34
AATACAGGGTCATCGTAGCCCAGAGTACGCACAG | 1.34
CCTGCTAGGTCATGGTAAGCTAATCTACAGTATG | 1.22
GCTAGCAGGCCATTTGGGTCACTCAGTGACGGGC | 0.383
TCAGACAGGTGAAGATAACTCAGGTACGCAGTCG | 0.4
CCAGACAGGTGAGAAGGTAACTTAGCCTCGATTA | 0.316

Sequence | PBM binding z-score
TAGCCTAGGTCATGCGGTCCAGTATAGTGTCGGC | 1.32
ACTAGTTGGTCAGCGGAGGTCACACACAATTCGG | 2.89
TGAATGAGGTTAAAGATCACGGAACGTGGCGTCG | 0.0245
TATACAGGGTCAAAGGCCAGGGTACGAATGTCGA | 1.2
CCTTACGGGACACGAGGTTATAGCACGACGAGCG | 0.83
CTACCAAGGTGAACAAGGTCGTTGAATACTATTC | 1.83
CCGACTGGGACAAGGTTACCATAACGCACAGCCA | 1.08
CCTAGTTGGTCAAGTTCACACACGCTATAGGTAC | 1.46
ATTAGCAGGCCAAGTTTGGGTCACTCAAACAAAG | 0.986
GATACAGGGTCACGGCCAGAGTACGCGTATTGAT | 2.03
GCTAGCAGGCCATTTGGGTCGCTCAATGACGGGC | -0.914
TCTAGCAGGCCAGAGGCTCACTCAAGAGGTACGG | -1.59
ATCGAAAGGTCGAAGCTGAGTATACCCACCCGAA | 0.00439
CATTCAGGGTCAGCTAGGCCAGAGTAGGGACGGC | 1.31
TTTGCTAGGTCAGTTGGTCAGCTAACGAGCTGCC | 0.0567
ACAGACAGGTGCTGAAGGTAACTCAGGCTATCAT | -0.356
AGAAGGAGGTTAAGATCAGGGAAACAGAATACAT | 0.811
AGAATGAGGTTAAGATCAGGCAAACAGAATACAT | 0.441
CCTACTGGGCCAACGTCATTGATCAGTCAAAGCA | -0.526
GCTAGCAGGCCGTTTGGGTCACTCAATGACGGGC | 0.166
